# Values without a mark were called inactive. Activity calls are given as the source filed them. Cut-off read from the data, not from the text of the source, unless noted: active = inhibition above about 42%; inactive = the rest.
# Experiments:
# [1] = StAR promoter reporter inhibitors, counter-screen for LRH-1 inverse agonist project, cell-based, luminescence, high throughput (AID 651611; in the data active = inhibition above about 28%); conditions: StAR promoter luciferase reporter counterscreen, at 3.6 µM, hits give high values
# [2] = target: Nuclear receptor subfamily 5 group A member 2 (Homo sapiens) (UniProt O00482); experiment: LRH-1 (NR5A2) inverse agonists, retest, confirmation, cell-based, luminescence (AID 651613); conditions: cell-based LRH-1 luciferase reporter, inverse agonism; at 3.6 µM; hits give high values;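 note: HEK293T cells co-transfected with LRH-1 and StAR promoter luciferase reporter; 0% = vehicle wells and 100% = parental cells lacking receptor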
# Nuclear receptor subfamily 5 group A member 2 (Homo sapiens), sequence (O00482 whole entry, looked up): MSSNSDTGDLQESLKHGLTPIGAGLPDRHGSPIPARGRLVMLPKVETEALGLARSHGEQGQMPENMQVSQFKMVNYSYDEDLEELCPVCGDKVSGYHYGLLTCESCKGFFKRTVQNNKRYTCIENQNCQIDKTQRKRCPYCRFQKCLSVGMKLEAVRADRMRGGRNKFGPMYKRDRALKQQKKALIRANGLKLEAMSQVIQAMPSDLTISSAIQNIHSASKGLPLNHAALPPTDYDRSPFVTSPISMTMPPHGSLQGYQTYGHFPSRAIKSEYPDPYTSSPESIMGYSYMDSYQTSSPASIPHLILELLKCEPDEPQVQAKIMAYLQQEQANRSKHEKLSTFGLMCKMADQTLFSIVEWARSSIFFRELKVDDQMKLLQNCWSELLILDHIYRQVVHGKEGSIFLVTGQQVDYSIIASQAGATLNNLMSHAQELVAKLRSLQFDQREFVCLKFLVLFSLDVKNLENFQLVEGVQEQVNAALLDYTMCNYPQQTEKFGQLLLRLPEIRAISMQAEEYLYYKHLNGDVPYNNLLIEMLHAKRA
# [3] = target: Steroidogenic factor 1 (Homo sapiens) (UniProt Q13285); experiment: SF1 (NR5A1) inverse agonists, counter-screen for LRH-1 inverse agonist project, cell-based, luminescence, high throughput (AID 651614; in the data active = inhibition above about 44%;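 note: cells cotransfected with StAR promoter reporter and SF1 expression vector; 0% = vehicle on cells with receptor and 100% = vehicle on cells lacking receptor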); conditions: cell-based SF1 luciferase reporter, at 3.6 µM, hits give high values
# Steroidogenic factor 1 (Homo sapiens), sequence (Q13285 whole entry, looked up, the tested form may be a part): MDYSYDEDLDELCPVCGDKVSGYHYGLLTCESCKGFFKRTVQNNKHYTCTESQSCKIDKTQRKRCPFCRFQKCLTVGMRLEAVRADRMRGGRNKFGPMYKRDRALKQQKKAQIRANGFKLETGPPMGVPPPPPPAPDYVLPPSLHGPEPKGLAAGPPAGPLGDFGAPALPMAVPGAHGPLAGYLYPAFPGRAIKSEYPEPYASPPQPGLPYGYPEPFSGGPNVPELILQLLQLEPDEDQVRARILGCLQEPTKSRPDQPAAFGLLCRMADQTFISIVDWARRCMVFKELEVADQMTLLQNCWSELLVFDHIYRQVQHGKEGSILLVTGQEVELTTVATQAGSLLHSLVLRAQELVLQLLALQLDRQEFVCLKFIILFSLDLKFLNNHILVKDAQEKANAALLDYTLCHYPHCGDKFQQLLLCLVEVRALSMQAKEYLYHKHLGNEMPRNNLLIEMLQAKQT
# [4] = VP16 transactivation reporter inhibitors, counter-screen for LRH-1 inverse agonist project, cell-based, luminescence, high throughput (AID 651615; in the data active = inhibition above about 33%); conditions: Gal4-VP16 luciferase reporter cells, at 3.6 µM, hits give high values
Compound,inhibition [1],inhibition [2],inhibition [3],inhibition [4]
CN(C)c1ccc(NC(=O)CSc2nnc(-c3ccco3)c(-c3ccco3)n2)cc1,14.1%,54.9% (active),47.8% (active),-2.61%
CCCCCc1ccc(OCCCC[n+]2ccc(C)cc2)c(CCCCC)c1,21.4%,42.3% (active),45.7% (active),45.6% (active)
COc1cc2c(cc1OC)CN(C(=O)c1cc(=O)c3ccccc3o1)CC2,46.3% (active),30.2%,40.7%,16%
COc1cc(N)c(Cl)cc1C(=O)OCC(=O)N1c2ccccc2NC(=O)C1(C)C,11.8%,19.4%,11.5%,-12.3%
Cc1nn(Cc2ccc(Cl)cc2)c(C)c1NC(=O)c1noc2c1CCCCC2,21%,46.8% (active),54.7% (active),18.3%
CC(=O)N1CCc2c(sc(NC(=O)c3ccc([N+](=O)[O-])o3)c2C#N)C1,-28.6%,36%,43.8% (active),-119%
CCCCNc1cc(C)nc(NCc2ccccc2)n1,35.5% (active),57.6% (active),68.8% (active),50.8% (active)
CCc1ccccc1NC(=O)CSc1nnc(Cn2nnc3ccccc32)n1C,5.04%,53% (active),48.2% (active),-5.32%
O=[N+]([O-])c1cc2ncccc2c2ncccc12,42.1% (active),56.2% (active),53.1% (active),-8.8%
O=C(Nc1ccc(S(=O)(=O)N2CCOCC2)cc1)c1cccc([N+](=O)[O-])c1,-6.54%,56.9% (active),50.2% (active),-5.35%
Cn1c(CCNC(=O)c2cccs2)nnc1SCC(=O)N1CCN(c2ccccc2)CC1,7.98%,29.8%,28.4%,0.01%
CC(=O)c1ccc(NC(=O)CSC2=NS(=O)(=O)c3cc(Cl)ccc3N2)cc1,7.81%,43.6% (active),44.5% (active),-9.28%
COc1cc(F)c(C2=CC(=O)CC(C)(C)C2)cc1F,-6.98%,43.9% (active),34.5%,-13.9%
O=C(CSc1nncc(=O)[nH]1)Nc1cccc([N+](=O)[O-])c1,11.7%,57.3% (active),53.2% (active),8.83%
CCc1ccc(N2C=C(C(=O)OC)C(c3ccc(OC)cc3)C(C#N)=C2N)cc1 (centres undefined),48.9% (active),25.1%,45.3% (active),24.5%
CCCc1nnc(SCC(=O)Nc2ccc(C(=O)OCC)cc2)o1,5.44%,56.6% (active),60.7% (active),-15.5%
COc1ccccc1NC(=O)c1ccc(NC(=O)CSc2nnnn2C)cc1,4.14%,59% (active),55.5% (active),-1.96%
Cc1ccc2[nH]c3c(c2c1)CCN1C(=O)OC(C)(C)C31C (centres undefined),10.6%,53.7% (active),49% (active),-1.39%
CC(=O)N1CCN(c2ccc(NCc3ccc(C)cc3)cc2)CC1,1.04%,34.2%,33.7%,1.11%
NC(=O)c1oc2ccccc2c1NC(=O)c1ccc([N+](=O)[O-])o1,23.2%,67.6% (active),69.1% (active),-9.15%
COc1ccc(CCNC(=O)CSc2nc(O)c(CCC(C)C)c(=O)[nH]2)cc1OC,2.2%,61.7% (active),50.4% (active),-12.8%
